# Results from PubChem BioAssay (Tox21).
# A number with no mark means an inactive call. Results filed as inconclusive are left out. Entries that show only a call come without a potency. Active and inactive are the calls of the source. Unless noted, the call rests on the fitted dose curve; in most records, active means well fitted curve in the direction sought with a large enough effect in the repeat runs; inconclusive means weak or mixed curves; inactive means no such curve, though single readings can be large; an effect the other way counts as inactive or inconclusive.
# Legend:
# [1] = Human pregnane X receptor (PXR) small molecule agonists, qHTS cell viability counter screen (AID 1346977); further: nearly all actives have a fitted effect of over 50% in size; further: potency means the concentration at half of the fitted maximal effect
# Summary of the method: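 After a 5hr pre-incubation, PXR-Luc HepG2 cells received compounds plus positive control in DMSO and were kept 24hr at 37C. Cell viability was quantified by fluorescence from CellTiter-Fluor added for the final hour.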
# [2] = Caspase-3/7 induction in HepG2 cells by small molecules, qHTS assay (AID 1346978); further: nearly all actives have a fitted effect of over 15% in size
# Summary of the method: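 Wild-type HepG2 cells, 2,000/well, settled 5 hr at 37 C and 5% CO2, then compound-treated for 17 hr; caspase-3/7 activity read by luminescent Caspase-Glo 3/7 after 30 min at room temperature.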
# [3] = Caspase-3/7 induction in CHO-K1 cells by small molecules, qHTS cell viability counter screen (AID 1346979); further: nearly all actives have a fitted effect of over 35% in size; further: potency means the concentration at half of the fitted maximal effect
# Summary of the method: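 Multiplexed with Caspase-Glo 3/7 in CHO-K1 cells, this counter screen added CellTiter-Fluor after 16hr of compound exposure and recorded fluorescence 1hr later.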
# [4] = Caspase-3/7 induction in CHO-K1 cells by small molecules, qHTS assay (AID 1346980); further: nearly all actives have a fitted effect of over 15% in size
# Summary of the method: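 Wild-type CHO-K1 cells exposed to compounds for 17hr at 37 C, 5% CO2. Caspase-3/7 activity then measured by Caspase-Glo 3/7 luminescence after 30min at room temperature.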
# [5] = target: Nuclear receptor subfamily 1 group I member 2 (Homo sapiens) (UniProt O75469); test: Human pregnane X receptor (PXR) small molecule agonists, qHTS assay (AID 1346982); further: nearly all actives have a fitted effect of over 35% in size; further: potency means the concentration at half of the fitted maximal effect
# Summary of the method: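 Luciferase signal from ONE-Glo (30 min, room temperature) measured activation of hPXR-driven CYP3A4 reporter expression in PXR-Luc HepG2 cells treated with compounds for 24 hr at 37 C.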
# [6] = target: Acetylcholinesterase (Homo sapiens) (UniProt P22303); test: Acetylcholinesterase (AChE) small molecule antagonists: enzyme-based qHTS assay (AID 1347397; calls by dose curve; further: nearly all actives have a fitted effect of over 55% in size; further: potency means the concentration at half of the fitted maximal effect); conditions: Potency: AChE enzyme activity inhibition; outcome: AChE enzyme activity inhibition
# Summary of the method: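 Enzyme inhibition was scored from DTNB-detected thiocholine formed by recombinant human AChE acting on acetylthiocholine. The 30 min compound preincubation and 10 min substrate reaction were both run at room temperature, with DMSO as vehicle control.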
# [7] = target: Acetylcholinesterase (Homo sapiens) (UniProt P22303); test: Acetylcholinesterase (AChE) small molecule antagonists: enzyme-based qHTS assay with human liver microsomes (AID 1347399; calls by dose curve; further: nearly all actives have a fitted effect of over 60% in size; further: potency means the concentration at half of the fitted maximal effect); conditions: Potency: qHTS inhibition; outcome: qHTS inhibition
# Summary of the method: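 Recombinant human AChE (50 mU/mL in the enzyme mix) and human liver microsomes (0.25 mg/mL final) were preincubated with compound and NADPH (0.25 mg/mL final) for 30 min at 37 C. Acetylthiocholine/DTNB was then added; thiocholine was read colorimetrically after 10 min at room temperature.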
# [8] = target: Cytochrome P450 2D6 (Homo sapiens) (UniProt P10635); test: Cytochrome P450 Family 2 Subfamily D Member 6 (CYP2D6) small molecule antagonists: luciferase reporter qHTS assay (AID 1671196); further: nearly all actives have a fitted effect of over 50% in size; further: potency means the concentration at half of the fitted maximal effect
# Summary of the method: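 Read-out is luminescence from luciferin formed by CYP2D6 turnover of a proluciferin substrate, recorded as relative luminescence units. Reactions ran 1 h at room temperature after NADPH regeneration solution was added.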
# [9] = target: Cytochrome P450 2C19 (Homo sapiens) (UniProt P33261); test: Cytochrome P450 Family 2 Subfamily C Member 19 (CYP2C19) small molecule antagonists: luciferase reporter qHTS assay (AID 1671197); further: nearly all actives have a fitted effect of over 65% in size; further: potency means the concentration at half of the fitted maximal effect
# Summary of the method: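 P450-Glo CYP2C19 screening system; proluciferin substrate; DMSO compound stocks; 10 min RT preincubation; NADPH regeneration, 1 h at 37C; luciferin detection reagent, 20 min RT; luminescence as RLU.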
# [10] = target: Cytochrome P450 2C9 (Homo sapiens) (UniProt P11712); test: Cytochrome P450 Family 2 Subfamily C Member 9 (CYP2C9) small molecule antagonists: luciferase reporter qHTS assay (AID 1671198); further: nearly all actives have a fitted effect of over 50% in size; further: potency means the concentration at half of the fitted maximal effect
# Summary of the method: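 P450-Glo proluciferin substrate with CYP2C9 enzyme; 10 min RT preincubation, then NADPH regeneration 1 h at 37C; luciferin detection reagent 20 min RT, luminescence in relative luminescence units.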
# [11] = target: Cytochrome P450 1A2 (Homo sapiens) (UniProt P05177); test: Cytochrome P450 Family 1 Subfamily A Member 2 (CYP1A2) small molecule antagonists: luciferase reporter qHTS assay (AID 1671199); further: nearly all actives have a fitted effect of over 50% in size; further: potency means the concentration at half of the fitted maximal effect
# Summary of the method: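 P450-Glo CYP1A2, 1536-well qHTS: enzyme/proluciferin substrate + cpd (DMSO), 10 min RT; NADPH regen, 1 h RT; detection reagent, 20 min; luminescence, RLU.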
# [12] = target: Voltage-gated inwardly rectifying potassium channel KCNH2 (Homo sapiens) (UniProt Q12809); test: Human Ether-a-go-go-Related Gene (hERG) channel small molecule antagonists: fluorescence cell-based qHTS assay (AID 1671200)
# Summary of the method: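 Cell line hERG-U2OS; dye FluxOR II, 1 h RT dark; Tl+ stimulus; ex 480/em 540 nm, read each second for 2 min.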
# [13] = target: Cytochrome P450 3A4 (Homo sapiens) (UniProt P08684); test: Cytochrome P450 Family 3 Subfamily A Member 4 (CYP3A4) small molecule antagonists: luciferase reporter qHTS assay (AID 1671201)
# Summary of the method: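 Room-temperature assay throughout: 10 min compound–enzyme/substrate preincubation, 1 h reaction after NADPH regeneration solution, 20 min detection. Luciferin formed from proluciferin substrate is quantified by luminescence.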
# [14] = Caspase-3/7 induction in HepG2 cells by small molecules, qHTS cell viability counter screen (AID 1346981); further: series mostly up to about 92 µM; nearly all actives have a fitted effect of over 30% in size
# Summary of the method: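 HepG2, WT, 2,000 cells/well; 5 hr pre-incubation 37 C/5% CO2; compound pin-transferred from DMSO; 16 hr exposure; CellTiter-Fluor, 1 hr; fluorescence read.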
# [15] = target: Acetylcholinesterase (Homo sapiens) (UniProt P22303); test: Acetylcholinesterase (AChE) small molecule antagonists: colormetric cell-based qHTS assay (AID 1347395; calls by dose curve; further: nearly all actives have a fitted effect of over 30% in size; further: potency means the concentration at half of the fitted maximal effect)
# Summary of the method: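 In this cell-based qHTS, attached SH-SY5Y cells were treated with test chemicals for 30 min, after which acetylthiocholine hydrolysis was followed by DTNB colour development over 90 min at 37 C.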
# [16] = target: Acetylcholinesterase (Homo sapiens) (UniProt P22303); test: Acetylcholinesterase (AChE) small molecule antagonists: fluorescence cell-based qHTS assay (AID 1347398; calls by dose curve; further: nearly all actives have a fitted effect of over 50% in size; further: potency means the concentration at half of the fitted maximal effect); conditions: Potency: AChE activity; outcome: AChE activity
# Summary of the method: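 Endogenous acetylcholinesterase of SH-SY5Y neuroblastoma cells is measured in situ. After overnight attachment and 30 min compound exposure, cells receive acetylthiocholine and Thiolite Green; fluorescence is read after 40 min at room temperature.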
# [17] = target: Nuclear receptor subfamily 1 group I member 2 (Rattus norvegicus) (UniProt Q9R1A7); test: Rat pregnane X receptor (rPXR) activation by small molecules, qHTS assay (AID 1346983); conditions: rPXR luciferase reporter cells, One-Glo luminescence, 24 h; stronger effect = higher value; further: nearly all actives have a fitted effect of over 20% in size
# Summary of the method: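 Cell-based rPXR activation assay: rPXR cells, 2,000 per well, rested 5hr at 37 C, then exposed to compounds in DMSO for 24 hr at 37 C. Luciferase activity read by One-Glo luminescence after 30 min at room temperature.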
# [18] = target: Nuclear receptor subfamily 1 group I member 2 (Homo sapiens) (UniProt O75469); test: CYP3A4 induction through human pregnane X receptor (PXR) by small molecules, qHTS assay (AID 1346984); further: nearly all actives have a fitted effect of over 40% in size; further: potency means the concentration at half of the fitted maximal effect
# Summary of the method: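 Luminescence readout: luciferase signal after One-Glo (30 min, room temperature), following 3 h at 37C with 3uM final Luciferin-IPA P450 substrate. Cells were DPX-2 (HepG2, PXR/CYP3A4-luc co-transfected) dosed for 24 h.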
# [19] = target: Nuclear receptor subfamily 1 group I member 2 (Homo sapiens) (UniProt O75469); test: Human pregnane X receptor (PXR) activation by small molecules, qHTS assay (AID 1346985); further: nearly all actives have a fitted effect of over 40% in size
# Summary of the method: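 DPX-2 cells (HepG2 co-transfected with a PXR response element and a CYP3A4-promoter luciferase construct) were seeded at 2,000 per well, rested 5 hr at 37C, then exposed to DMSO-dissolved compounds for 24 hr. Activation was read as luciferase luminescence.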
# Sequence of Cytochrome P450 2C19 (Homo sapiens) (P33261 whole entry, looked up): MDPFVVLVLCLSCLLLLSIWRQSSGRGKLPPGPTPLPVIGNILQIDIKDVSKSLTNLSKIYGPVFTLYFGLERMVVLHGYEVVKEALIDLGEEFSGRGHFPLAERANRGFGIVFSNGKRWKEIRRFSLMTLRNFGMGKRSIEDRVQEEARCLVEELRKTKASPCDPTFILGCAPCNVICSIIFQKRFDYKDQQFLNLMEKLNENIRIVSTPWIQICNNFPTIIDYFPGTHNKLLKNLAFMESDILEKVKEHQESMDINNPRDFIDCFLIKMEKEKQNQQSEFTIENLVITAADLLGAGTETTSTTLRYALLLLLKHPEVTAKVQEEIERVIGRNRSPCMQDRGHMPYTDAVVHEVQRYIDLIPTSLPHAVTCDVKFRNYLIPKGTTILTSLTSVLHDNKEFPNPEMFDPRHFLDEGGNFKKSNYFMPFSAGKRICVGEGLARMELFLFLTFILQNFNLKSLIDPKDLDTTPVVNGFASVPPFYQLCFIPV
# Sequence of Acetylcholinesterase (Homo sapiens) (P22303 whole entry, looked up): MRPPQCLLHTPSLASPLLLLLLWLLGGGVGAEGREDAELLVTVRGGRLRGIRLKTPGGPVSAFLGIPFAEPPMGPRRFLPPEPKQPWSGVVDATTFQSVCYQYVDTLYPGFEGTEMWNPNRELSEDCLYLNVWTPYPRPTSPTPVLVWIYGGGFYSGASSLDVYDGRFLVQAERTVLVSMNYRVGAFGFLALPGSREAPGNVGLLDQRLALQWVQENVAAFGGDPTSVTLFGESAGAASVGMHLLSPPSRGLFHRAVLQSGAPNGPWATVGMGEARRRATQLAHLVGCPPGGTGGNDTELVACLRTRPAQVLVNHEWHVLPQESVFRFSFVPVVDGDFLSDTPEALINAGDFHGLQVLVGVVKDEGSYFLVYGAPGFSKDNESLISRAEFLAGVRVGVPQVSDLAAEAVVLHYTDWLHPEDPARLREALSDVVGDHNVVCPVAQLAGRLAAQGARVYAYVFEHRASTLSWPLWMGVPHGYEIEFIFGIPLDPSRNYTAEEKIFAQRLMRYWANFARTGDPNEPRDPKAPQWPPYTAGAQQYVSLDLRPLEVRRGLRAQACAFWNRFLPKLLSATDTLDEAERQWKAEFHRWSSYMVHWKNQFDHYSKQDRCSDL
# Sequence of Nuclear receptor subfamily 1 group I member 2 (Rattus norvegicus) (Q9R1A7 whole entry, looked up): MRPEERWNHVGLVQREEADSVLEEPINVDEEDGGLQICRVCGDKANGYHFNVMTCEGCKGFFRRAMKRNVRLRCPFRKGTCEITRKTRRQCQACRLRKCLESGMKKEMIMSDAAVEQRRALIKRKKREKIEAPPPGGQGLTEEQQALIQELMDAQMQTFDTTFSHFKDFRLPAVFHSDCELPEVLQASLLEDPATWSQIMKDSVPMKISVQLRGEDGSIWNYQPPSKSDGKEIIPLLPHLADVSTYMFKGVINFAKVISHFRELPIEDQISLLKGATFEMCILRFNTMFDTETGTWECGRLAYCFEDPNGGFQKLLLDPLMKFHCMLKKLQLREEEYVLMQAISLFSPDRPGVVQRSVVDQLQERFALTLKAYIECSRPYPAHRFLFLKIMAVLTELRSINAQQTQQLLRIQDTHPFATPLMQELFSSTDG
# Sequence of Nuclear receptor subfamily 1 group I member 2 (Homo sapiens) (O75469 whole entry, looked up): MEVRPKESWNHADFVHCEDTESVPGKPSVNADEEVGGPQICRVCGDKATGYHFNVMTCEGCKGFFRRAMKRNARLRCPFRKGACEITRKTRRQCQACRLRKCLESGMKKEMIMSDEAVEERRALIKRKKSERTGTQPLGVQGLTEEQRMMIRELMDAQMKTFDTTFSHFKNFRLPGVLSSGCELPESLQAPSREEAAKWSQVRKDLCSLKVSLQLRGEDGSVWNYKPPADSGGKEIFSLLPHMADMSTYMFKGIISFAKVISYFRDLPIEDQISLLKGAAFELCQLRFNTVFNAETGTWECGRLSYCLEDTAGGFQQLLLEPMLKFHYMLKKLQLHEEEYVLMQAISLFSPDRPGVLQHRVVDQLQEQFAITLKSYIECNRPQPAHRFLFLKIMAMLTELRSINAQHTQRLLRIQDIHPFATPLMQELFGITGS
# Sequence of Voltage-gated inwardly rectifying potassium channel KCNH2 (Homo sapiens) (Q12809 whole entry, looked up): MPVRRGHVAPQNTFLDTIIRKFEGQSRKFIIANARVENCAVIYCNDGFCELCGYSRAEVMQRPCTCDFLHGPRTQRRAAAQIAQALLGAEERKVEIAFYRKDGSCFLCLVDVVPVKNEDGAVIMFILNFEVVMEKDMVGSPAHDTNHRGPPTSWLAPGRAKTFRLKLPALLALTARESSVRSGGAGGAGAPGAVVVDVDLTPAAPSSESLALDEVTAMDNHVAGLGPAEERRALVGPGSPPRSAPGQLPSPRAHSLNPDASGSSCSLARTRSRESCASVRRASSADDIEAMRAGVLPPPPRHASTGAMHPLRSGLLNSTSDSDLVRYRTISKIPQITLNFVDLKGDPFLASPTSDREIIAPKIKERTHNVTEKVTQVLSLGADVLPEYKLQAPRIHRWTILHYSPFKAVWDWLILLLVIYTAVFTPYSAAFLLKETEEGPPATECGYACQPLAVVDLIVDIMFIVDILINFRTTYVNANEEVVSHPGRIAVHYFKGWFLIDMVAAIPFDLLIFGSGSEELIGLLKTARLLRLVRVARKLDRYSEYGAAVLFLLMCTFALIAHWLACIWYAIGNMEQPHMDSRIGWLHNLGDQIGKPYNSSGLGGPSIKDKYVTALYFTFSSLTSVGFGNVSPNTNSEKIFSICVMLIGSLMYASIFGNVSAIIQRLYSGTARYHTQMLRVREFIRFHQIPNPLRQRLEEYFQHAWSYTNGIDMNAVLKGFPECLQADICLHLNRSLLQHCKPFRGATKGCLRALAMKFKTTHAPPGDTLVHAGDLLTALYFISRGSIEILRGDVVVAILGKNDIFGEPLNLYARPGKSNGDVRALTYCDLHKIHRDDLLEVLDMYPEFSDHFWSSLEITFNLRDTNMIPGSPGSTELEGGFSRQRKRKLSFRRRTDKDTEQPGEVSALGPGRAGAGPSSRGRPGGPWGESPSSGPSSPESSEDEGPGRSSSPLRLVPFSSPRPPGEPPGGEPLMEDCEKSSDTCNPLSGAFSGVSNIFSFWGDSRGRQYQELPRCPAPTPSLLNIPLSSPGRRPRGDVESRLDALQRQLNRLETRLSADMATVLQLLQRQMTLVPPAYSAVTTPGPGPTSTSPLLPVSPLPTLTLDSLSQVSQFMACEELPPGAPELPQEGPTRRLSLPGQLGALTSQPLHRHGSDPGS
# Sequence of Cytochrome P450 3A4 (Homo sapiens) (P08684 whole entry, looked up): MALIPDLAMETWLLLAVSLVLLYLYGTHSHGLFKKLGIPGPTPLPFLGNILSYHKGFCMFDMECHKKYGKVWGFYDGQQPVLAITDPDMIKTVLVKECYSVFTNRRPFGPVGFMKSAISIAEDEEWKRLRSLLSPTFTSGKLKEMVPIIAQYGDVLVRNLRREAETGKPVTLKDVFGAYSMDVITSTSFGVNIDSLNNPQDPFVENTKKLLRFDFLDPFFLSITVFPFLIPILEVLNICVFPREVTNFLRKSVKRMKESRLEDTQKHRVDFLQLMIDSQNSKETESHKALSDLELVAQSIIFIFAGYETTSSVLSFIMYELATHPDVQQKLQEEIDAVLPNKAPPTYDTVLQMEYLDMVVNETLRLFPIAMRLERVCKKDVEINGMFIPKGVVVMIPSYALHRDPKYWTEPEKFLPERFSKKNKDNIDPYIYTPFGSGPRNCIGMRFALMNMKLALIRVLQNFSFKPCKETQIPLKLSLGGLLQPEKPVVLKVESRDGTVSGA
# Sequence of Cytochrome P450 1A2 (Homo sapiens) (P05177 whole entry, looked up): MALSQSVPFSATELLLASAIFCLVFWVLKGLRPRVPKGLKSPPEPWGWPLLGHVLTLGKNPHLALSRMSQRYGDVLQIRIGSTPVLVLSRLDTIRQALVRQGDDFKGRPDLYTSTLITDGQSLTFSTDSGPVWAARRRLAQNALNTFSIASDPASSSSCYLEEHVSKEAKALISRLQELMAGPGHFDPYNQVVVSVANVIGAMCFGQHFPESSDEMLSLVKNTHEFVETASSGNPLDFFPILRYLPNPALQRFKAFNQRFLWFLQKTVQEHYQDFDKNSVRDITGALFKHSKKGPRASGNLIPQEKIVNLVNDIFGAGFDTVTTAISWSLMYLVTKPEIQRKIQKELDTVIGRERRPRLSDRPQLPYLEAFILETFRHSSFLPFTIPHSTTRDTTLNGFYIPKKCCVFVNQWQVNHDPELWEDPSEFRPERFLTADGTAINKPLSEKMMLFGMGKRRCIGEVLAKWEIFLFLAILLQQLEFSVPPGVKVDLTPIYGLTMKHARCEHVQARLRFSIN
# Sequence of Cytochrome P450 2C9 (Homo sapiens) (P11712 whole entry, looked up): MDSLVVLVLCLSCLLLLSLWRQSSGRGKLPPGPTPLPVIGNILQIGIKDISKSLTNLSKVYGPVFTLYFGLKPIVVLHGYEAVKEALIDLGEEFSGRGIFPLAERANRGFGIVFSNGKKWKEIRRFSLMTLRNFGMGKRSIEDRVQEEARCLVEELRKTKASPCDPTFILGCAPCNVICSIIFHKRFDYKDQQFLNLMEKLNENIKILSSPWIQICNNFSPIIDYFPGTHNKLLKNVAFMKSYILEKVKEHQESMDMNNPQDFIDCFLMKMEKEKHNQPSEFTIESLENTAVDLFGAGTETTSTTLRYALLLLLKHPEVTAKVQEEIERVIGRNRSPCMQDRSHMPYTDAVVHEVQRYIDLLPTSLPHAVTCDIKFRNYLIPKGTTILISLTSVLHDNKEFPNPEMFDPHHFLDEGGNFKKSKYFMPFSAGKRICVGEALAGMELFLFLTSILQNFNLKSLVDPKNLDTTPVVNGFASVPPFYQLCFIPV
structure (smiles),measurement,setting,value
Cn1c(N)nc2c3cccnc3ccc21,Potency,[1],26 µM (active)
same,outcome,[2],inactive
same,Potency,[3],51.8 µM (active)
same,outcome,[4],inactive
same,Potency,[5],51.8 µM (active)
same,Potency,[6],inactive
same,Potency,[7],inactive
same,Potency,[8],12 µM (active)
same,Potency,[9],inactive
same,Potency,[10],inactive
same,Potency,[11],16.9 µM (active)
same,Potency,[12],inactive
same,Potency,[13],inactive
CCOc1cc(OP(=S)(OC)OC)nc(CC)n1,Potency,[1],inactive
same,outcome,[2],inactive
same,Potency,[3],inactive
same,Potency,[14],inactive
same,Potency,[5],inactive
same,Potency,[15],inactive
same,Potency,[6],inactive
same,Potency,[16],inactive
same,Potency,[7],inactive
same,Potency,[8],inactive
same,Potency,[9],35.6 µM (active)
same,Potency,[12],inactive
same,Potency,[13],inactive
CNC(=O)Oc1ccccc1C(C)C,Potency,[1],inactive
same,outcome,[2],inactive
same,Potency,[3],inactive
same,Potency,[14],inactive
same,Potency,[5],inactive
same,Potency,[15],3.56 µM (active)
same,Potency,[6],7.96 µM (active)
same,Potency,[16],4.48 µM (active)
same,Potency,[7],56.4 µM (active)
same,Potency,[8],inactive
same,Potency,[9],39.9 µM (active)
same,Potency,[11],35.6 µM (active)
same,Potency,[12],inactive
same,Potency,[13],inactive
CCCC(C)C1(CC)C(=O)N=C(S)NC1=O (centres undefined),Potency,[1],inactive
same,outcome,[2],inactive
same,Potency,[3],inactive
same,outcome,[4],inactive
same,Potency,[14],inactive
same,max activation,[17],-4.4%
same,Potency,[12],inactive
N[C@@H]1C[C@H]1c1ccccc1,Potency,[1],inactive
same,outcome,[2],inactive
same,Potency,[3],inactive
same,Potency,[14],inactive
same,Potency,[5],inactive
same,max activation,[17],-1.36%
same,Potency,[18],inactive
same,Potency,[19],inactive
same,outcome,[15],inactive
same,outcome,[7],inactive
same,Potency,[10],19.5 µM (active)
same,Potency,[12],inactive
CCOP(=O)(CN(CCO)CCO)OCC,Potency,[1],inactive
same,outcome,[2],inactive
same,Potency,[3],inactive
same,Potency,[14],inactive
same,Potency,[5],inactive
same,Potency,[15],inactive
same,Potency,[6],inactive
same,Potency,[16],inactive
same,Potency,[7],inactive
same,Potency,[8],inactive
same,Potency,[10],inactive
same,Potency,[12],inactive
same,Potency,[13],inactive
C/C(=N\NC(=O)Nc1cc(F)cc(F)c1)c1ncccc1C(=O)O,Potency,[1],inactive
same,outcome,[2],inactive
same,Potency,[3],inactive
same,Potency,[14],inactive
same,Potency,[5],inactive
same,Potency,[15],inactive
same,Potency,[6],inactive
same,Potency,[16],inactive
same,Potency,[7],inactive
same,Potency,[8],inactive
same,Potency,[12],inactive
same,Potency,[13],inactive
N[C@@H](Cc1ccc(Oc2cc(I)c(O)c(I)c2)c(I)c1)C(=O)O,Potency,[1],inactive
same,outcome,[2],inactive
same,Potency,[3],inactive
same,outcome,[4],inactive
same,Potency,[14],inactive
same,max activation,[17],-1.02%
same,Potency,[18],14.1 µM (active)
same,Potency,[19],inactive
same,Potency,[15],inactive
same,Potency,[7],inactive
same,Potency,[8],inactive
same,Potency,[9],inactive
same,Potency,[10],11 µM (active)
same,Potency,[11],inactive
same,Potency,[12],inactive
